Sampled rows, rich in hits. Any-hit rate of the full collection: about 21%.
NS1 function inh: blocks influenza NS1 protein function; Potency, µM (highest dose often 46.1 µM); actives 0.4% (n = 270,000); AID 2326; calls by dose curve; also: actives are rising curves; nearly all actives have a fitted effect of over 50% in size
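OD600 was taken as the measure of yeast growth restored by compound in an NS1-expressing S. cerevisiae strain. Cells had been washed out of glucose medium and diluted 1:100 into galactose -URA medium, pH 6.0.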
Shiga inhibitor: Shiga toxin inhibition; Vero cells, Shiga toxin protein synthesis inhibition reporter; inhibition, % at 38.7 µM; actives 9.2% (n = 290,000); in the data active = inhibition mostly above about 28%, no sharp cut-off; inactive = mostly below about 43%
Cycloheximide cs: counter-screen for Shiga toxin inhibitors: cycloheximide protein synthesis inhibition | actives 12% (n = 300,000) | max response, % | cell reporter, cycloheximide protein synthesis inhibition counterscreen; in the data active = max response mostly above about 13%, no sharp cut-off; inactive = mostly below about 14%; also: read at 38.3 µM for the half of the compounds with a filed dose
Pf growth 96h: P. falciparum growth inhibition at 96 hours | P. falciparum luciferase reporter growth, 96 h | Potency, µM (titrated, usually from 28.7 µM), most hits filed as inhibitors | actives 6.9% (n = 320,000)
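Luminescence readout: decreased luciferase signal marks inhibited growth of reporter-expressing P. falciparum in infected red cells (2% hematocrit, 0.05% parasitemia final), exposed to compound two generations (96 h, 37 C, 5% CO2).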
Sm TGR block: blocks Schistosoma mansoni thioredoxin glutathione reductase. Q962Y6. purified TGR, DTNB reduction, TNB absorbance 405 nm. Potency, µM (top dose mostly 114 µM), most hits filed as inhibitors. actives 3% (n = 360,000); also: nearly all actives have a fitted effect of over 60% in size
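Kinetic colorimetric format: TGR-catalysed, NADPH-driven DTNB reduction monitored via TNB absorbance. Enzyme dispensed at 20 nM; compound exposure 15 min at room temperature before reaction start.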
Pf growth 48h: P. falciparum growth inhibition at 48 hours (one generation); Potency, µM (doses to about 28.7 µM), usual class: inhibitors; P. falciparum luciferase growth in erythrocytes, 48 h; actives 5.9% (n = 310,000)
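Here the parasites carry a stable luciferase gene and grow inside erythrocytes in Albumax-based RPMI medium with compound for one erythrocytic cycle. Activity is scored as loss of luminescent signal.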
Hits are given with their value; n = inactive; u = inconclusive; x = not tested or not shown; [ ] = another dose, or the depositor's remark. Unless noted, calls follow the shape of the dose curve; as a rule, active = well fitted curve in the direction sought with a large enough effect; inconclusive = small, poorly fitted or top-dose-only effect, or another doubt; inactive = no such curve, though single readings can be large; an effect the other way counts as inactive or inconclusive.

SMILES | NS1 function inh | Shiga inhibitor | Cycloheximide cs | Pf growth 96h | Sm TGR block | Pf growth 48h
Oc1ccc(Cl)cc1CNc1ccc(Br)cn1 | n | 111 | 45 | n | n | u
O=C(Nc1cccc(-c2cnc3ccccc3n2)c1)c1ccncc1 | n | n | 23 | n | n | u
COc1ccc(NC(=O)CC2S/C(=N\c3nccs3)N(C)C2=O)cc1 (centres undefined) | n | n | n | n | n | n
CCOC(=O)c1ccccc1NC(=O)COc1coc(CN2CCc3ccccc32)cc1=O | x | x | x | 11.7µM | n | u
CCOc1nc(NC(C)C)nc(N2CC3CC(C2)c2cccc(=O)n2C3)n1 (centres undefined) | x | n | n | n | n | n
CCNC(=O)COC(=O)c1cc(C)nc2ccccc12 | x | n | n | n | n | n
CC(C)(C)c1cc(CN2CCC(O)CC2)cc(C(C)(C)C)c1O | n | n | n | x | 7.9µM | n
CC(C)(C)n1nnnc1C(c1ccccc1F)N(Cc1ccco1)CC1CCCO1 (centres undefined) | n | n | n | n | u | 13.1µM
CCN(CC)CCC#CC1(O)c2ccccc2-c2ccccc21 | n | x | n | 3.3µM | n | n
O=C(N/N=C/c1sc(=O)n(-c2ccccc2)c1Cl)c1ccccc1 | n | 75.8 | 28.2 | 2.33µM | u | u
CCCCCCCCC1=NCCc2c1[nH]c1ccccc21 | n | n | n | u | n | n[0.00184 µM]
CSc1ccc(C(=O)C2CCCN(Cc3cccc4nccnc34)C2)cc1 (centres undefined) | n | n | n | u | n | 10µM
CC(=O)OCC(NC(=O)C(Cc1ccccc1)NC(=O)OC(C)(C)C)C1OC(n2cc(F)c(=O)[nH]c2=O)C(OC(C)=O)C1OC(C)=O (centres undefined) | x | n | n | x | x | x
COc1ccc(-n2nc(C(=O)NCC(=O)N3CCCCCC3)c3ccccc3c2=O)cc1OC | n | n | 24 | 2.9µM | n | n
CCc1ccc(NC(=O)CSc2nc3c(c(=O)n(C)c(=O)n3C)n2C)cc1 | n | n | n | 10µM | n | n
Cc1ccc(NC(=O)c2cc3c(=O)oc4ccccc4c3s2)nc1 | n | n | n | u | n | n
COc1ccc(NC(=O)Cn2cnc3sc(C)c(S(=O)(=O)N4CCN(C)CC4)c3c2=O)cc1OC | x | n | n | n | n | n
C[C@@H](C(=O)Nc1ccc2ccccc2c1)[C@H]1C[C@]1(C)[C@H](NS(=O)(=O)c1ccc(-c2ccccc2)cc1)c1ccccc1 | u | n | n | 8.3µM | n | 12µM
Cc1cc(C(=O)CSc2nnnn2-c2ccccc2)c(C)n1-c1ccc2c(c1)OCO2 | u | 50 | 29 | 8.3µM | n | 10µM
OC(COc1ccc(OCC(O)CN2CCCCCC2)cc1)CN1CCCCCC1 (centres undefined) | n | n | n | n | n | u
Cc1cccc(NC(=O)CSc2nc(=O)n(Cc3ccccn3)c3c2CCC3)c1C | x | x | x | x | n | x
CCOC(=O)CNc1ncnc2c1nnn2C | x | x | x | x | n | x
COc1ccc(OCC(=O)Nc2ccccc2OC(F)F)cc1 | n | n | 9.6 | x | n | n
CCN(CC(=O)NC1CCCCCC1)S(=O)(=O)c1ccccc1 | n | n | n | x | n | n
CCC(C)(C)NC(=O)Cn1c(-c2ccccc2)cc(C(C)=O)c1C | x | n | n | u | n | n
SMILES | NS1 function inh | Shiga inhibitor | Cycloheximide cs | Pf growth 96h | Sm TGR block | Pf growth 48h
CC[C@H](C)[C@H](NC(=O)[C@H](Cc1ccccc1)NC(=O)[C@H](C)NC(=O)[C@H](CC(=O)O)NC(=O)[C@H](CCCCN)NC(=O)[C@H](CO)NC(=O)[C@@H]1CCCN1C(=O)[C@@H]1CCC(=O)N1)C(=O)NCC(=O)N[C@@H](CC(C)C)C(=O)N[C@@H](CCSC)C(N)=O | x | n | n | x | x | x
O=C(/C=C/c1ccccc1)N/C(=C/c1ccccc1)C(=O)NCCCO | n | n | n | n | n | n
COc1ccc2oc(C(=O)NCCc3ccccc3)c(C)c2c1 | x | x | x | n | n | n
Nc1ncnc2c1ncn2[C@@H]1O[C@H](COS(=O)(=O)O)[C@@H](O)[C@H]1O | x | x | x | u | n | 13µM
O=C(Nc1ccc(F)c(Cl)c1)c1cc(-c2ccco2)on1 | n | 62 | n | n | n | n
NC(=O)c1ccccc1NC(=O)COc1ccc2c(c1)OCO2 | n | 85 | 29 | u | n | n
CC1CC(C)CN(CC(=O)Nc2ccc3c(c2)OCCO3)C1 (centres undefined) | n | 74 | 48 | n | n | n
COc1ccc2oc(C(=O)OCC(=O)NC3CCCCC3)c(C)c2c1 | x | x | x | n | n | n
CC(=O)Nc1nc(=O)c2ccccc2s1 | n | n | n | n | n | n
CC(C)c1ccc2nc(N)sc2c1 | x | 64 | 26 | n | n | n
CC1(C)O[C@@H]2[C@H](O1)[C@@H](COS(=O)(=O)O)O[C@H]2n1cnc2c(N)ncnc21 | x | x | x | n | u | n
CCOC(=O)C1CCCN(C(=O)CNC(=O)c2nn(-c3ccc(OC)c(Cl)c3)c(=O)c3ccccc23)C1 (centres undefined) | n | n | n | u | n | u
Cc1cccc(CC(=O)NCc2nc3cccnc3n2Cc2ccc(F)cc2)c1 | x | x | x | x | n | x
COc1cc([N+](=O)[O-])ccc1NC(=O)CN1CCN(C(=O)c2ccco2)CC1 | n | n | n | u | n | u
Cc1ccc(-n2ncc3c(=O)n(CC(=O)OCc4ccccc4)cnc32)cc1 | n | n | 31 | x | n | x
CC(c1ccccc1)n1c(SCC(=O)N2CC(=O)Nc3ccccc32)nc2ccccc2c1=O (centres undefined) | u | n | n | 5.2µM | n | 13µM
CCCS(=O)(=O)N1CCCC(C(=O)NCCCOC)C1 (centres undefined) | x | x | x | x | n | x
CCOC(=O)c1ccc(N2C(=O)CC(N3CCOCC3)C2=O)cc1 (centres undefined) | n | n | n | n | u | n
CCOC(=O)Cn1c(=NC(=O)C(C)C)sc2c(C)cc(C)cc21 | n | n | n | u | n | 1.9µM
CS(=O)(=O)c1cc([N+](=O)[O-])c(Sc2nc3ccccc3[nH]2)c([N+](=O)[O-])c1 | n | n | n | x | 1.41µM | n
Cc1ccc(NC(=O)COc2ccccc2[N+](=O)[O-])nc1 | x | 56 | n | n | n | n

Screens from PubChem.
